Data published in PubChem BioAssay.
Activity calls are given as the source filed them.

Tests used:
[1] = target: Albumin (Bos taurus) (UniProt P02769); assay: bovine serum albumin binders on microarray, profiling panel, artefact control for SMM control protein annotation, biochemical, small-molecule microarray, Alexa647 label, 635/667 nm fluorescence (AID 1118); conditions: BSA-A647 binding, fluorescence 635 nm, higher = more signal;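 note: score merges 667 nm emission intensity and signal-to-noise per printed compound spot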
Chain of Albumin (Bos taurus) (P02769 whole entry, looked up): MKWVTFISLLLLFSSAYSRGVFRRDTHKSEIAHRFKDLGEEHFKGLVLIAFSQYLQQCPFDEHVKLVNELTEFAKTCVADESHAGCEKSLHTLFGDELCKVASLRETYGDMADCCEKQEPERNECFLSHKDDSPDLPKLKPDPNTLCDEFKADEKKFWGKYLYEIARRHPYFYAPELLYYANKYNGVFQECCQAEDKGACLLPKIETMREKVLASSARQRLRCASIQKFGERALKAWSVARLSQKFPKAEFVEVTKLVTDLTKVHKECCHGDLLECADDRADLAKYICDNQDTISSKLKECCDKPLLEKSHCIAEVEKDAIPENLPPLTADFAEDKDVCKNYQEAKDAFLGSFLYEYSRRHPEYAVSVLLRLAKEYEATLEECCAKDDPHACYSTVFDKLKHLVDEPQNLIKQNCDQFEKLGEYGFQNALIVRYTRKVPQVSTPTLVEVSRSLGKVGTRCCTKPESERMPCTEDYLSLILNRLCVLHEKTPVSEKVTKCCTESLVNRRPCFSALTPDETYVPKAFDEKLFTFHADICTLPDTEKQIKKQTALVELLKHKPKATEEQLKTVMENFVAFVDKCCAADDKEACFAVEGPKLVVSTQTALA

[2] = small-molecule microarray binders of probe aXIP, primary screen, biochemical, NeuroSMM set, 635/667 nm fluorescence (AID 1119); conditions: higher = more signal, called active from +8 up or from −8 down;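 note: probe is the protein aXip251-270 applied at 1 µg/mL to compound-printed slides; binding of probe to printed compounds measured as 667 nm fluorescence plus signal to noise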
[3] = small-molecule binders of probe aNOTCH3, primary screen, biochemical, small-molecule microarray, 635/667 nm fluorescence (AID 1120); conditions: higher = more signal;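 note: probe is a biotin-tagged antibody raised against NOTCH3 rather than NOTCH3 protein; score merges spot fluorescence near 667 nm with spot signal to noise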
[4] = small-molecule binders of probe aNOTCH2, primary screen, biochemical, small-molecule microarray, 635/667 nm fluorescence (AID 1121); conditions: higher = more signal;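 note: score merges feature fluorescence read at 667 nm with its signal to noise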
[5] = target: Carbonic anhydrase 2 (Homo sapiens) (UniProt P00918); assay: CAII small-molecule binders, profiling panel, biochemical, small-molecule microarray, Alexa647-labelled CAII (AID 1122); conditions: CAII-A647 binding fluorescence, higher = more signal
[6] = COS7 lysate on small-molecule microarray, probe aHis, 635 nm (AID 1123); conditions: COS7 cell lysate, fluorescence, higher = more signal;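 note: z-score combines 667nm fluorescence intensity with signal-to-noise per printed compound spot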
[7] = compound binding in COS7 lysate, probe aLAP1, primary screen, cell lysate, small-molecule microarray (AID 1124); conditions: probe aLAP1, fluorescence, higher = more signal;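 note: lysate comes from COS7 cells expressing LAP1 and is applied at 0.3 µg/mL; score merges spot fluorescence near 667 nm with signal-to-noise over triplicate slides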
[8] = system: Sam68 (KHDRBS1); assay: Sam68 small-molecule binders, primary screen, biochemical, small-molecule microarray, 635 nm fluorescence (AID 1125); conditions: small-molecule microarray binding, higher = more signal;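 note: score merges 667 nm channel intensity with signal to noise over triplicate slides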
[9] = system: Chordin-like protein 2 (CHRDL2); assay: CHRDL2 small-molecule binders, primary screen, biochemical, small-molecule microarray, 635 nm fluorescence (AID 1126); conditions: small-molecule microarray binding, fluorescence 635 nm; higher = more signal;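 note: printed compound slides probed with Chrdl2 protein at 4 µg/mL for 1 h at 4 C; score merges 667 nm emission intensity with signal to noise over three replicate slides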
[10] = target: Concanavalin-A (Canavalia ensiformis) (UniProt P02866); assay: ConA small-molecule binders, primary screen, artefact control for SMM control protein annotation, biochemical, small-molecule microarray, Alexa647 label, 635 nm (AID 1127); conditions: ConA-A647 binding fluorescence, higher = more signal;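 note: z combines 667 nm emission intensity with signal-to-noise across three replicate slides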
Chain of Concanavalin-A (Canavalia ensiformis) (P02866 whole entry, looked up): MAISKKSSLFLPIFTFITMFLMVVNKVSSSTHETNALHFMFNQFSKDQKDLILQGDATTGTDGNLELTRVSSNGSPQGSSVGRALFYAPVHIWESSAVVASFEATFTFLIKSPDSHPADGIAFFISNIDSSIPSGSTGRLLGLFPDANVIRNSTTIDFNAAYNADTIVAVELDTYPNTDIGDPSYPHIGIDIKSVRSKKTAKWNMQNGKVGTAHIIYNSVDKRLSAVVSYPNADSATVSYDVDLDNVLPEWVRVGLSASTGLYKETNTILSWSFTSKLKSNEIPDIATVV

[11] = anti-His antibody binders, primary screen, artefact control for SMM control protein annotation, biochemical, small-molecule microarray, 635 nm fluorescence (AID 1128); conditions: anti-His Alexa647 antibody binding, higher = more signal;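 note: score merges feature fluorescence with signal-to-noise for each printed compound spot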
[12] = system: Human papillomavirus type 1a E7 protein (residues 1-88); assay: HPV1a E7 small-molecule binders, primary screen, biochemical, small-molecule microarray, residues 1-88, 635 nm (AID 1129); conditions: small-molecule microarray binding, fluorescence 635 nm; higher = more signal
[13] = target: Focal adhesion kinase 1 (Homo sapiens) (UniProt Q05397); assay: small-molecule microarray binders of FAK, primary screen, biochemical, 635/667 nm fluorescence, BSA, DTT (AID 1130); conditions: PTK2 binding, 635 nm fluorescence, higher = more signal;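 note: composite of spot emission at 667 nm and signal to noise over triplicate slides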
Chain of Focal adhesion kinase 1 (Homo sapiens) (Q05397 whole entry, looked up): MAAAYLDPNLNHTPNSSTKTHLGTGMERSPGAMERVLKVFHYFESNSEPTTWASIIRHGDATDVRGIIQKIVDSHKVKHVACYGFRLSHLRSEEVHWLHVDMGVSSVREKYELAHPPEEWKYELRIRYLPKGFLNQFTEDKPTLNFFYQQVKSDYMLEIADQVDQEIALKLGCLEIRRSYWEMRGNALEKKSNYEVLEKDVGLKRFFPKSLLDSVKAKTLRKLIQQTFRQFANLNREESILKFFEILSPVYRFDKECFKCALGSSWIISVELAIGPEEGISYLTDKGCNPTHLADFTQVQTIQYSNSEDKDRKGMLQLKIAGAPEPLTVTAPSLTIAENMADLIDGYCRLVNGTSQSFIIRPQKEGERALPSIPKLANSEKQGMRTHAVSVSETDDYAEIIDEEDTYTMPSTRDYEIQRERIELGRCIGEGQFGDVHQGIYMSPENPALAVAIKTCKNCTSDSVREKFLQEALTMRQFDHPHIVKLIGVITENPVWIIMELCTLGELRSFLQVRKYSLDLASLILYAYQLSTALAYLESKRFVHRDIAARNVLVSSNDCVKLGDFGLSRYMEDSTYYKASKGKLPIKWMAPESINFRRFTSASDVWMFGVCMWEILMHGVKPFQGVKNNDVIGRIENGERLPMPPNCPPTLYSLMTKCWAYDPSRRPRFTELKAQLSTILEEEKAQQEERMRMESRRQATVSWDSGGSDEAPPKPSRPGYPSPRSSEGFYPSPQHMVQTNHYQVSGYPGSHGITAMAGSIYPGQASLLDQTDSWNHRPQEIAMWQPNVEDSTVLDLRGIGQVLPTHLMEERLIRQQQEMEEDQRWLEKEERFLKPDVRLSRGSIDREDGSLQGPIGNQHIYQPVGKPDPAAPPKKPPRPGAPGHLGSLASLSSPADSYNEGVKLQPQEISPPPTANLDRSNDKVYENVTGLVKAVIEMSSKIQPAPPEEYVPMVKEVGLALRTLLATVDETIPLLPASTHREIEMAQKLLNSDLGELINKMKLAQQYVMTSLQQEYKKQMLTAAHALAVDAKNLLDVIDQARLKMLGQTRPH

[14] = system: Fibrinogen (Alexa647-labelled); assay: fibrinogen binders on compound microarrays, profiling panel, artefact control for SMM control-protein annotation, biochemical, small-molecule microarray, 635/667 nm fluorescence (AID 1131); conditions: fibrinogen-A647 binding fluorescence, higher = more signal;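 note: z-score merges 667 nm fluorescence with per-spot signal-to-noise over triplicate slides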
[15] = target: Follistatin (Homo sapiens) (UniProt P19883); assay: follistatin binders on small-molecule microarrays, primary screen, biochemical, small-molecule microarray, 635/667 nm fluorescence (AID 1132); conditions: FST binding, 635 nm fluorescence, higher = more signal
Chain of Follistatin (Homo sapiens) (P19883 whole entry, looked up): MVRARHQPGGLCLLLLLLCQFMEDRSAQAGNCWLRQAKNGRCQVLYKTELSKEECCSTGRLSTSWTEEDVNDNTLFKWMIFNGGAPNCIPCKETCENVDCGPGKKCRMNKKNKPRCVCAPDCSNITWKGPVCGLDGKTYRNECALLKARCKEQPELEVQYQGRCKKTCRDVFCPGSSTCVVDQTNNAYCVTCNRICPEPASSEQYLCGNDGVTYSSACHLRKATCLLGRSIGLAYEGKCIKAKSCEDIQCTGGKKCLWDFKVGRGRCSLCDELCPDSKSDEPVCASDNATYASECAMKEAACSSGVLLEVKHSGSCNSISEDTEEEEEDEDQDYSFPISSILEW

[16] = target: Fibroblast growth factor 2 (Homo sapiens) (UniProt P09038); assay: FGF2 binders on small-molecule microarrays, primary screen, biochemical, small-molecule microarray, 635/667 nm fluorescence (AID 1133); conditions: small-molecule microarray binding, FGF2, fluorescence 635/667; higher = more signal
Chain of Fibroblast growth factor 2 (Homo sapiens) (P09038 whole entry, looked up): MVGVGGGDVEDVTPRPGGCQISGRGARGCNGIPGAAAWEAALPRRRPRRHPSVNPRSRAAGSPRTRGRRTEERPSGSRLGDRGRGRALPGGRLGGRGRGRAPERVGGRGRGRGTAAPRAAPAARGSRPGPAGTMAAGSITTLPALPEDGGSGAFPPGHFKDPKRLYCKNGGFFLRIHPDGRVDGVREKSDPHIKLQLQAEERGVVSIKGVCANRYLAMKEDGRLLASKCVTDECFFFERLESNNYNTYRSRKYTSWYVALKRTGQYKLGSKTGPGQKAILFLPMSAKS

[17] = mitochondrial membrane potential change in A549 cells, profiling panel, cell-based, JC-1 fluorescence, basal, 24 h, 100 nL (AID 1138); conditions: higher = more signal;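 note: A549 lung adenocarcinoma cells under basal conditions with no added stimulus; test concentration not given here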
[18] = system: Lefty1; assay: Lefty1 binders on small-molecule microarrays, primary screen, biochemical, small-molecule microarray, 635/667 nm fluorescence (AID 1139); conditions: small-molecule microarray binding, fluorescence 635/667; higher = more signal
[19] = system: wheat germ agglutinin (Triticum aestivum), Alexa647-labelled; assay: wheat germ agglutinin binders on compound microarrays, profiling panel, artefact control for SMM control-protein annotation, biochemical, small-molecule microarray, 635/667 nm fluorescence (AID 1140); conditions: WGA-A647 binding, 635 nm fluorescence, higher = more signal;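 note: score merges 667 nm feature emission with signal to noise over triplicate slides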
[20] = target: Luciferin 4-monooxygenase (Photinus pyralis) (UniProt P08659); assay: firefly luciferase enzyme inhibitors, primary screen, biochemical, luminescence, purified enzyme, 2006 set (AID 1141); conditions: SteadyGlo luminescence, 30 min, higher = more signal, called active from +8 up or from −8 down;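 note: cell-free assay with purified firefly luciferase at 100 ng per well in PBS; test concentration not given here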
Chain of Luciferin 4-monooxygenase (Photinus pyralis) (P08659 whole entry, looked up): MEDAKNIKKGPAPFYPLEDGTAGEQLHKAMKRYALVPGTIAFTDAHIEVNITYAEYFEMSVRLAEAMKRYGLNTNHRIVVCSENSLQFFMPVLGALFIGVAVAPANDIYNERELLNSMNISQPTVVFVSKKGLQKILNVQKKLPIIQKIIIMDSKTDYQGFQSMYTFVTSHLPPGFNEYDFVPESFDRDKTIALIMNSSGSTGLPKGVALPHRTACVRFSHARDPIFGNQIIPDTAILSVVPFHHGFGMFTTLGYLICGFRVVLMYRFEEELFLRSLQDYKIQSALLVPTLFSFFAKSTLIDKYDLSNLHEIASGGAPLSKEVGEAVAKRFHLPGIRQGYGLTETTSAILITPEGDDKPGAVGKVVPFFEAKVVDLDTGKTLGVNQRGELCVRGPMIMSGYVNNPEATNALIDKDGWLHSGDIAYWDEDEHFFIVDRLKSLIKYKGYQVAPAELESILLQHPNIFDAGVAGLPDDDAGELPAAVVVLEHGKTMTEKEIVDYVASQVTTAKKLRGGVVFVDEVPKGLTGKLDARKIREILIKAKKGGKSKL

Structure (SMILES) | composite z-score [1] | composite Z-score [2] | composite z-score [3] | composite z-score [4] | composite z-score [5] | composite z-score [6] | composite z-score [7] | composite z-score [8] | composite z-score [9] | composite z-score [10] | composite z-score [11] | composite z-score [12] | composite z-score [13] | composite z-score [14] | composite z-score [15] | composite z-score [16] | z-score [17] | composite z-score [18] | composite z-score [19] | z-score [20]
O=C1CCCC=C1C(O)c1ccc([N+](=O)[O-])cc1 (stereo not given) | 0.265 | -0.163 (inactive) | 0.0494 | -0.148 | -0.187 | -0.251 | 0.0252 | -0.311 | 0.0616 | -0.343 | -0.162 | 0.154 | -0.126 | -0.101 | -0.102 | 0.511 | -0.115 | 0.0283 | -0.199 | -0.171 (inactive)
COC(=O)CC=C[C@@H](C)[C@@H](C=NOC(C)CN1CCCCc2nc(C)c(C)cc21)NS(=O)(=O)c1ccc(C)cc1 (stereo not given in full) | -0.636 | -0.292 (inactive) | 0.0949 | -0.19 | -0.277 | -0.065 | 0.0618 | 0.0692 | 1.17 | -0.135 | 0.0454 | 0.156 | 0.0646 | -0.207 | 0.927 | 0.601 | -0.297 | 0.417 | 0.0721 | 0.183 (inactive)
COc1ccc(O[C@H]2C=C[C@@H](c3ccccc3)O[C@@H]2CO)cc1 | -0.311 | -0.0521 (inactive) | 0.0762 | -0.104 | 0.131 | -0.209 | 0.0797 | -0.713 | 0.495 | 0.304 | -0.457 | -0.145 | -0.363 | -0.0957 | 0.36 | 0.363 | 0.319 | 0.479 | -0.126 | -0.162 (inactive)
COC(=O)[C@H](Cc1ccccc1)NC(=O)[C@@H](C)CO | 0.317 | 0.047 (inactive) | 0.226 | -0.181 | 0.465 | 0.207 | 0.143 | 0.48 | 0.501 | -1.01 | 0.0868 | -0.196 | -0.233 | 0.115 | 1.28 | 0.592 | -1.2 | 1.5 | 0.821 | 0.716 (inactive)
CC(CCN1CCCCc2nc(C)c(C)cc21)=NO[C@@H](C)c1cc(-c2c(C)cc(C)cc2C)no1 | 0.335 | -0.0861 (inactive) | -0.231 | -0.0904 | -0.079 | -0.257 | 0.197 | -1.33 | -0.734 | -1.84 | -0.335 | -0.384 | 0.0796 | -0.317 | -0.673 | -0.682 | 1.91 | -0.315 | -0.547 | -1.49 (inactive)
CO[C@@H]1COC(=O)[C@@H]2CCCN2C(=O)[C@@H](C)COC(=O)CCC[C@H]1C | 0.379 | 0.305 (inactive) | 0.109 | -0.16 | -0.126 | 0.0072 | 0.557 | 1.27 | 0.438 | -0.0031 | 0.176 | 0.0997 | 0.154 | 0.482 | 0.529 | 0.264 | -0.601 | 0.486 | 0.2 | 0.173 (inactive)
CC(=O)OC[C@H]1O[C@H](C#CCC2CCCCC2)C=C[C@@H]1OC(C)=O | 0.718 | -0.106 (inactive) | -0.154 | -0.0632 | 0.494 | 0.853 | 0.53 | 0.953 | 0.32 | 1.04 | 0.502 | 0.916 | -0.146 | 0.672 | 0.675 | 0.339 | 0.587 | 0.513 | 0.371 | -2.68 (inactive)
C[C@H]1CC[C@H]2C(=O)O[C@H](CO)CN2[C@@H]1c1ccc(Br)cc1 | 0.167 | 0.436 (inactive) | 0.0081 | -0.124 | -0.11 | -0.0346 | 0.0438 | 0.424 | 0.229 | -0.453 | -0.15 | 0.015 | 0.638 | 0.0011 | 0.0723 | 0.103 | 0.69 | 0.353 | -0.004 | -0.19 (inactive)
CN1CCc2nc(-c3ccccc3)c(-c3ccccc3)cc2C1 | 0.0013 | -0.341 (inactive) | -0.0343 | -0.115 | -0.132 | -0.0596 | -0.247 | -0.23 | 0.58 | 0.486 | 0.532 | 0.26 | 0.163 | 0.547 | 0.397 | 0.325 | 0.0181 | 0.256 | -0.0097 | -0.133 (inactive)
CO[C@H]1COC(=O)CCC[C@H](C)[C@@H](OC)COC(=O)CC=C[C@@H]1C | -0.553 | 0.168 (inactive) | -0.136 | -0.0766 | -0.298 | -0.378 | -0.0711 | 0.113 | 0.896 | -0.427 | 1.36 | -0.117 | -0.246 | -0.0891 | 0.393 | 0.638 | -0.86 | 0.562 | -0.181 | 0.949 (inactive)
